# Screening results (PubChem BioAssay)
# Most compounds without a hit are left out; they make up all but 3.3% or so of the library.
# ERa SRC1 inh = ER-alpha (human) coactivator binding inhibition; P03372; TR-FRET ER-alpha LBD / SRC-1 peptide, estradiol-bound; inhibition, % at 25.6 µM; hit rate 1.7% among 86,000; in the data active = inhibition above about 50%;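 note: 0% = receptor plus peptide control and 100% = peptide only without receptor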
# Smad3 FoxH1 inh = inhibitors of human Smad3 transcription factor binding. hit rate 0.29% among 88,000. inhibition, % at 25 µM. TR-FRET Smad3/Dy647-FoxH1 peptide binding, europium anti-His. P84022;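 active = compounds that reduce the energy-transfer binding signal between the protein and its labelled peptide by more than half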;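 note: 0% = Smad3 plus labelled peptide maximal FRET and 100% = peptide-only background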
# Target sequence (P84022 whole entry, looked up): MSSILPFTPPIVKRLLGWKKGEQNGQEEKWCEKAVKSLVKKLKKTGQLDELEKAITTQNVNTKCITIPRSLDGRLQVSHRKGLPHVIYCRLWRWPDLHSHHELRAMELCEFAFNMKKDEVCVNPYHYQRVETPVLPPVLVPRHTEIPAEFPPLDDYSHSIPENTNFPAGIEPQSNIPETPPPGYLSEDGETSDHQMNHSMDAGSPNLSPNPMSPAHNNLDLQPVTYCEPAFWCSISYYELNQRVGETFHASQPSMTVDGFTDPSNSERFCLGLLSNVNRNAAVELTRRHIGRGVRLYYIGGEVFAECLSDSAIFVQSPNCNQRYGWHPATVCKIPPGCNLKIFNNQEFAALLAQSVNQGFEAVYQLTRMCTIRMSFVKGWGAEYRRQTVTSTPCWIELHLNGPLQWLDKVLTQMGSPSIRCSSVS
# PLK1 inh = PLK1 (human) kinase inhibition | P53350 | recombinant PLK1 kinase, TR-FRET peptide phosphorylation | inhibition, % at 10 µM | hit rate 0.53% among 97,000 | AID 619;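 active = inhibition of 50% or more in the single-concentration screen; inactive = inhibition below 50%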;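 note: 0% = DMSO max control and 100% = H-89 dihydrochloride min control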
# ERb coact inh = ER-beta (human) coactivator binding inhibition; inhibition, % at 25.6 µM; TR-FRET ER-beta LBD / SRC1-Cy5 peptide binding; receptor agonist-loaded with 1 µM estradiol; Q92731; hit rate 1.3% among 86,000;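 active = compounds whose percent inhibition of the receptor-coactivator binding signal exceeds about 50% in the single-dose screen, limit read from the data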;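 note: 0% = receptor plus peptide wells without compound and 100% = peptide-only wells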
# ERa SRC1 pot = enhances coactivator binding to human estrogen receptor alpha; P03372; TR-FRET ERalpha-LBD/SRC-Cy5 coactivator binding, 2 h; 100 = basal binding, no effect; coactivator binding (% of control), % at 25.6 µM; hit rate 1.3% among 86,000; AID 639; in the data active = activity above about 200%;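 note: binding measured in presence of low estradiol as agonist stimulus; 0% = peptide alone without receptor and 100% = receptor with peptide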
# PLK1 PBD inh = inhibitors of human Plk1 polo box domain binding; P53350; Plk1 PBD phosphopeptide binding, fluorescence polarization; inhibition, %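 (tested at about 20 µM)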; hit rate 0.13% among 97,000; AID 693; in the data active = inhibition above about 34%, passing the limit was not always enough
# * marks the source's active call; other numbers are inactive results; i = inactive; nt = not tested or not shown; [ ] = another dose, or the depositor's remark.
SMILES,ERa SRC1 inh,Smad3 FoxH1 inh,PLK1 inh,ERb coact inh,ERa SRC1 pot,PLK1 PBD inh
CCOC(=O)C1=C(CSc2nncn2C)NC(=O)NC1c1cc(OCC)ccc1OCC (stereo not given),15,3,-10,7,111,3
COc1ccc2cc(C(=O)NCc3ccco3)c(=O)oc2c1,-5,-3,-12,-5,108,16
CCn1c(O)c(C2=NCCCC2)c2ccccc21,-11,-2,-7,6,113,-2
N#CC(C(=O)NCCc1ccccc1)c1nc2ccccc2nc1N1CCOCC1 (stereo not given),75*[fluorescence artefact?],6,-12,31,168,-15
CC(C)C(NC(=O)c1ccccc1NC(=O)c1ccco1)C(=O)O (stereo not given),-1,1,-18,-1,103,-12
N=c1ccn2c(n1)O[C@H]1[C@@H](OP(=O)(O)O)[C@H](CO)O[C@H]12,nt,1,nt,nt,nt,nt
O=C(NC1(C(F)(F)F)C(=O)Nc2c1c(=O)[nH]c(=O)n2-c1ccccc1)c1ccncc1 (stereo not given),-15,-11,-11,-9,111,-7
OCCNc1ncnc2c1ncn2[C@H]1O[C@@H](CO)[C@H](O)[C@H]1O,nt,25,nt,nt,nt,nt
COc1ccccc1-c1nc(-c2ccncc2)no1,7,-12,-12,-3,118,6
COc1ccccc1OCc1nnc(SCC(=O)NCc2ccco2)n1Cc1ccco1,37,4,-16,29,207*[fluorescence artefact?],11
CCN(CC)CCNC(=O)c1cn(C)c2ccc(S(=O)(=O)N(C)C3CCCCC3)cc2c1=O,7,-13,55*,14,86,-17
COc1cccc(-n2c(SCC(=O)N3CCCC3)nc3c([nH]c4ccccc43)c2=O)c1,40,-3,-20,45,285*[fluorescence artefact?],-21
C=CCn1c(SCC(=O)Nc2cccc(OC)c2)nnc1-c1cccnc1,1,1,-8,-6,226*,20
CN1/C(=C\C(=O)COC(=O)Cn2nnc(-c3ccccc3)n2)C(C)(C)c2ccccc21,-3,-15,-8,-3,292*,-20
Cc1nc(OCC(=O)c2ccc(Cl)cc2)c(C#N)c2c1COC(C)(C)C2,2,-3,-7,-9,773*[fluorescence artefact?],-19
O=C(C1Cc2ccccc2CN1S(=O)(=O)c1ccc(F)cc1)N1CCOCC1 (stereo not given),-3,3,-9,-7,111,8
Clc1ccc2oc(-c3ccccc3)nc2c1,-1,-5,1,57*[fluorescence artefact?],102,0
Cc1[nH]c2ccccc2c1-c1cc(-c2cc(-c3c(C)[nH]c4ccccc34)nc(N)n2)nc(N)n1,nt,28,nt,nt,nt,nt
N#Cc1ccsc1NC(=O)CSc1ncnc2ccccc12,91*[fluorescence artefact?],3,-7,61*,25,18
CCCc1nc(Nc2nc3ccccc3o2)nc(C)c1C(=O)OCC,-3,-11,-19,0,116,-8
Cc1ccc(-c2cc(-c3ccc(Cl)cc3)c(C#N)c(N)n2)o1,40,12,4,24,75,-9
Cc1ccc(-c2nc(CS(=O)CC(=O)NC3CCC(C)CC3)c(C)o2)cc1 (stereo not given),-14,5,65*,-16,107,14
O[C@@H](COc1ccc(Cl)cc1Cl)CN1CCCC1,nt,-2,nt,nt,nt,nt
COC(=O)C1C(=O)C2=C(CC1C)NC(C)=C(C(=O)OC1CCCCC1)C2c1ccc(N(C)C)cc1 (stereo not given),21,5,-18,12,223*,-12
O=C(CSc1nnc(-c2ccccn2)n1Cc1ccco1)c1ccc(-c2ccccc2)cc1,39,-3,nt,38,228*[fluorescence artefact?],nt
SMILES,ERa SRC1 inh,Smad3 FoxH1 inh,PLK1 inh,ERb coact inh,ERa SRC1 pot,PLK1 PBD inh
C=CCSC1=N/C(=C\C=C\c2ccco2)C(=O)S1,78*,-2,-25,64*,63,-15
O=C(NCc1ccco1)C1Cc2ccccc2CN1S(=O)(=O)c1ccccc1F (stereo not given),49,-27,-10,40,202*[fluorescence artefact?],-15
S=c1nc[nH]c2c1ncn2Cc1ccco1,nt,65*,nt,nt,nt,nt
CS(=O)(=O)N(CC(=O)O)Cc1ccccc1,nt,-1,nt,nt,nt,nt
Cc1ccc(S(=O)(=O)Cc2ccc(C(=O)O)o2)cc1,69*,3,-20,76*,25,10
CCOC(=O)c1c(C)oc2ccc(NS(=O)(=O)c3cccs3)cc12,7,0,-7,7,91,-15
O=C(O)CC[C@@]1(c2ccccc2)NC(=O)NC1=O,nt,-5,nt,nt,nt,nt
N#C/C(=C\c1c(N2CCC(C(N)=O)CC2)nc2ccccn2c1=O)S(=O)(=O)c1ccccc1,23,-10,-15,53*,94,-18
CCOC(=O)C1CCCN(CC(=O)/C=C2/N(C)c3ccccc3C2(C)C)C1 (stereo not given),-1,2,0,1,103,7
O=C1c2ccccc2C(=O)c2c(NCc3cccnc3)cccc21,nt,nt,-4,nt,nt,-11
COc1ccc(-c2noc(CCC(=O)Nc3cccc(C)c3)n2)cc1,-13,4,-17,-8,108,-2
Cc1ccc(CN2CCSc3ccc(C(=O)N4CCN(c5ncccn5)CC4)cc32)cc1,25,4,nt,30,378*[fluorescence artefact?],nt
C#Cc1ccc(C(=O)Nc2cc(C(N)=O)ccc2N2CCOCC2)cc1,69*[fluorescence artefact?],4,-11,40,58,-20
N#Cc1nc(-c2ccc(OCc3ccccc3)cc2)oc1N1CCC(C(N)=O)CC1,59*[fluorescence artefact?],-83,-8,44,250*[fluorescence artefact?],2
Clc1ccc(-c2nnc3sc(-c4ccc(Br)o4)nn23)cc1,56*[fluorescence artefact?],-24,-16,56*[fluorescence artefact?],144,-1
Cc1nnc(SCC(=O)Nc2sccc2C#N)n1Cc1ccccc1,nt,nt,-4,nt,nt,-16
O=C(C[N+]12CN3CN(CN(C3)C1)C2)c1ccc(-c2ccccc2)cc1,nt,77*,nt,nt,nt,nt
Cc1ccc(CC(=O)NCc2ccc3c(c2)OCO3)cc1,14,-2,-3,0,111,-14
COc1ccc2oc(C(=O)OCC(=O)c3ccc4c(c3)OCCO4)c(C)c2c1,7,-2,-9,0,229*,9
Cc1cc(=O)oc2cc(OCC3CC(c4ccc(N(C)C)cc4)=NO3)ccc12 (stereo not given),51*[fluorescence artefact?],-37,-1,27,153,-2
CC(C)CCN1CC(O)=C(c2nc(-c3ccc(Cl)cc3)cs2)C1=N,24,-44,-5,28,219*,-7
COc1ccc(CCn2c(SCC(=O)Nc3cc(C)on3)nc3ccsc3c2=O)cc1OC,-3,-312,-5,1,314*,-17
CCc1ccc(NC(=O)CSc2nnc(-c3cccs3)n2CC)cc1,11,3,-6,-3,94,2
CCN(CC)CCNc1nc(-c2ccccc2)c2c(c1C#N)CC(C)(C)OC2,-3,-3,0,-2,100,3
CCC(=O)N=c1sc2c(C)cc(C)cc2n1CC(=O)OC,2,2,-67,-11,128,10
Cc1cc(NC(=O)c2c(F)cccc2F)n(-c2nc3ccccc3[nH]2)n1,32,-1,-9,8,136,-5
COc1ccc(C(=O)n2c(SC)nc3cc4c(cc32)OCCO4)cc1,nt,nt,-3,nt,nt,-25
Cc1cc(NC(=O)CSc2nnc3c(C)cc4cc(C)c(C)cc4n23)no1,74*[fluorescence artefact?],-12,-6,37,241*[fluorescence artefact?],4
CCn1c(COc2ccccc2)nnc1SCC(=O)C(C)(C)C,2,59*[fluorescence artefact?],4,-4,115,10
